Test results reported in PubChem BioAssay (NCI).
Compounds without any hit were thinned out: in the full panel of roughly 83,000, 20% have a hit.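 How to read the values: 0–100, growth inhibition (40 = 60% inhibited); 0, no net growth; -100 to 0, cell death (-40 = 40% of starting cells died; -100 = all dead).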 Values without a mark were called inactive. The source made the active and inactive calls. How the source made its calls: active means growth percent below 10; inactive means the rest.

Assays:
Test in all cases: NCI-60 one-dose screen, 48 h (100 = growth as untreated, 0 = no growth, -100 = all killed)
Settings in all cases: 10 µM unless noted
NCI-H23 lung = test system: NCI-H23 lung
NCI-H226 lung = test system: NCI-H226 lung
NCI-H322M lung = test system: NCI-H322M lung
HOP-62 NSCLC = test system: HOP-62 NSCLC
NCI-H460 lung = test system: NCI-H460 lung
HOP-92 NSCLC = test system: HOP-92 NSCLC
NCI-H522 lung = test system: NCI-H522 lung
A549/ATCC NSCLC = test system: A549/ATCC NSCLC
786-0 renal = test system: 786-0 renal
COLO 205 colon = test system: COLO 205 colon
DU-145 prostate = test system: DU-145 prostate
K-562 leukemia = test system: K-562 leukemia
MALME-3M melanoma = test system: MALME-3M melanoma
MDA-MB-231 breast = test system: MDA-MB-231 breast
RXF 393 renal = test system: RXF 393 renal
SF-268 CNS = test system: SF-268 CNS
SF-295 CNS = test system: SF-295 CNS
SF-539 CNS = test system: SF-539 CNS
UACC-257 melanoma = test system: UACC-257 melanoma
M14 melanoma = test system: M14 melanoma

Row | Compound | growth (NCI-H23 lung) | growth (NCI-H226 lung) [%] | growth (NCI-H322M lung) | growth (HOP-62 NSCLC) | growth (NCI-H460 lung) | growth (HOP-92 NSCLC) | growth (NCI-H522 lung) | growth (A549/ATCC NSCLC) | growth (786-0 renal) | growth (COLO 205 colon) | growth (DU-145 prostate) | growth (K-562 leukemia) | growth (MALME-3M melanoma) | growth (MDA-MB-231 breast) | growth (RXF 393 renal) | growth (SF-268 CNS) | growth (SF-295 CNS) | growth (SF-539 CNS) | growth (UACC-257 melanoma) | growth (M14 melanoma)
1 | ClC(Cl)c1nc(-c2ccccc2)n2nc(-c3ccccc3)cc2n1 | -17.6% (active) | 86.9 | -41.7% (active) | -3.61% (active) | -58.2% (active) | 3.98% (active) | 29.9% | -16.2% (active) | 42.9% | -40.3% (active) | -12% (active) | 31.2% | 55.9% | 2.2% (active) | -68% (active) | 11.9% | -13.1% (active) | 0.564% (active) | 33.9% | 32.3%
2 | C1CCC(N2CN3c4nonc4N4CN(C5CCCCC5)CN5c6nonc6N(C2)C3C45)CC1 (stereo not given) | 98.4% | 96.4 | 95.6% | 97.2% | 99.4% | 82.1% | 92.1% | 92.4% | 108% | 107% | 104% | 82.1% | 91.5% | 106% | 103% | 96.5% | 91.6% | 101% | 99.2% | 96%
3 | COc1cc([C@@H](CCO)C[C@H](C)c2ccc3ccccc3c2)cc(OC)c1OC | 54.6% | 56.4 | 46.7% | 40.6% | 17.3% | 30.8% | -7.95% (active) | 46.8% | 28% | 16.1% | 47.1% | 12.1% | 44.5% | 43.8% | 32.3% | 48.9% | 19.6% | 9.87% (active) | 60.6% | 15.5%
4 | Clc1ccc(-c2nc(C(Cl)Cl)nc3cc(-c4ccccc4)nn23)cc1 | -3.66% (active) | 84.6 | -50.5% (active) | 14.6% | -54.6% (active) | 49.4% | 22.6% | -12.7% (active) | 79.9% | -8.35% (active) | -2.59% (active) | 33.2% | 46.4% | 36.9% | -55% (active) | 41.7% | 14.3% | 44% | 52.5% | 24.2%
5 | CC/C(=C(/c1ccc(O)cc1)c1ccc(OCCN2CCCCC2)cc1)c1ccc(OC)cc1 | 79.2% | 103 | 90.2% | 83.5% | 57.4% | 70.2% | 74.7% | 64.4% | 57.1% | -28.9% (active) | 71.3% | -30.8% (active) | -28.3% (active) | 55.1% | 68.4% | 62.6% | 86.9% | 86.3% | 81% | -61.2% (active)
6 | COc1cc(-c2cc(-c3ccc(Nc4nc(Nc5ccc(Cl)cc5)nc(Nc5ccc(Cl)cc5)n4)cc3)no2)cc(OC)c1OC | 88.3% | 78 | 80.8% | 70.3% | 76.2% | 37.9% | 76.5% | 66.7% | 72.7% | 51.5% | 80.6% | 50.9% | 88.7% | 64.4% | 33.9% | 67.9% | 62.3% | 74.9% | 100% | 68.3%
7 | CCOC(=O)C/C(=N\Nc1cc(=O)[nH]c2ccc(OC)cc12)C(=O)OCC | 99.4% | 97.6 | 94.9% | 105% | 100% | 87.2% | 109% | 105% | 107% | 114% | 99.6% | 89.3% | 104% | 98.4% | 96.4% | 98% | 101% | 90.9% | 108% | 102%
8 | CS(=O)(=O)c1ccc(-c2nc3ccccc3n2CC(=O)N/N=C/c2ccccc2)cc1 | 94.2% | 98.8 | 95.5% | 89% | 107% | 96.3% | 79.1% | 97.2% | 97.1% | 104% | 111% | 92.3% | 82.4% | 97.6% | 116% | 97.5% | 94.2% | 97.5% | 98.8% | 90.4%
9 | COc1ccc(C2CC(n3ccnc3)c3cc(OC)c(OC)c(OC)c32)cc1O (stereo not given) | 91.5% | 97.4 | 102% | 80.8% | 78.7% | 59.6% | 50.1% | 55.8% | 91.7% | 107% | 102% | 44.7% | 73.2% | 81% | 70.8% | 90% | 57.5% | 89.8% | 58.5% | 73.1%
10 | COC12C=C/C(=C(/C(=O)OCc3csc(SC)n3)C(=O)CCCCCCCCC3(OC)C=C/C(=C(/C(=O)OCc4cnc(SC)s4)C(=O)CCCCCCCC1)O3)O2 (stereo not given) | 15.7% | 12 | 46.5% | 58.7% | 27.2% | 78.2% | 24.2% | 39.8% | 35.1% | 25.5% | 50.3% | 25.3% | -1.67% (active) | 19.1% | -35.4% (active) | 44.7% | 14.8% | 27.4% | 56.8% | 12%
11 | CCCC(O)Cn1ncc(C(=O)OCC)c1NC(=O)NCc1cccc(C(F)(F)F)c1 (stereo not given) | 80.1% | 103 | 84.3% | 88.2% | 103% | 58.8% | 46.5% | 95% | 80.1% | 109% | 99.8% | 46.9% | 92% | 95.1% | 113% | 103% | 93.8% | 94.3% | 101% | 58.5%
12 | Cc1nc([P+](c2ccccc2)(c2ccccc2)c2ccccc2)c(N2CCCCC2)o1 | 17.1% | 53.9 | 78.4% | 30.3% | 12.7% | 16.7% | 28.8% | 32.8% | 60.3% | -45.3% (active) | 30.2% | 15.8% | 53.7% | 43.5% | 67% | 26% | 32.7% | 46.6% | 8.05% (active) | 37%
13 | CCCCO[C@@H]1C=C2[C@H]3CC(C)(C)C(=O)C[C@]3(C(=O)O[C@@H]3O[C@H](CO[C@@H]4O[C@H](CO)[C@@H](OC5OC(C)C(O)C(O)C5O)[C@H](O)[C@H]4O)[C@@H](O)[C@H](O)[C@H]3O)CC[C@@]2(C)[C@]2(C)CC[C@H]3C(C)(C)C(=O)CC[C@]3(C)[C@@H]12 (stereo not given in full) | 60.3% | 45.6 | 84.3% | 76.1% | 91.8% | 2.25% (active) | 67.9% | 84.8% | 29.5% | 97.2% | 97.9% | 90.5% | 34.2% | 73.2% | 63.2% | 47.2% | 92.8% | 60.1% | 49.1% | 40.5%
14 | N=C(N)c1ccc(-c2ccc(-c3cc(Cl)cc(Cl)c3)s2)s1 | -49.5% (active) | 90.8 | -44.7% (active) | -28.3% (active) | -33.9% (active) | 50.2% | -70.6% (active) | -52.8% (active) | -74.5% (active) | -75.4% (active) | -72.2% (active) | -52.5% (active) | -13.1% (active) | -55.1% (active) | -84.2% (active) | -43.8% (active) | -69.8% (active) | -60.6% (active) | -46.3% (active) | 1.55% (active)
